The structures appear in SMILES notation. In all, about 1,900 compounds went through this assay and about 320 (17%) were called active. Not all results are given here. A number with no mark means an inactive call. Cut-off read from the data, not from the text of the source: active = inhibition above about 30%; inactive = the rest.

In the test the test system is CCHF virus ovarian tumor domain protease (vOTU, L protein). Description: CCHFV vOTU protease inhibitors, confirmation, biochemical, Pep-AMC substrate, fluorescence (AID 686976). As to conditions: Recombinant CCHFV vOTU, at 11.5 µM, active compounds read high.
`O=C(O)c1ccccc1/C=N/Nc1ccc(S(=O)(=O)Nc2ccc(Cl)cc2)cc1[N+](=O)[O-]`: the inhibition was 12.4%. For `COc1ccccc1CNS(=O)(=O)c1cc2c3c(c1)CCC(=O)N3CCC2`, the inhibition is -12.5%. For the compound `CN1c2ccc(C=O)c3c(C=O)ccc(c23)N(C)C1(C)C`, the inhibition was -100%. The result for `CCOc1ccc(C(=O)Nc2ccc(S(=O)(=O)NCC3CCCO3)cc2)cc1OCC` (stereo unspecified) reads -7.98%. Under `Cc1cc(C)cc(NC(=S)NCCc2c[nH]c3ccccc23)c1` stands -3.11%. Under `COc1ccc2c(c1)c(=Cc1ccc(N(C)C)cc1)c1cc(-c3ccccc3)[n+](C)n12` stands -15.8%.

Consider `CCc1ccc2c(c1)NC(=O)C2(C)Cc1ccc(OC(F)(F)F)cc1` (stereo unspecified), for which the inhibition was 3.85%. Take `O=C1NC(c2ccc(-c3ccccc3[N+](=O)[O-])o2)C(C(=O)c2ccc(Cl)cc2)C(O)(C(F)(F)F)N1` (stereo unspecified): the inhibition is 34.9% (active).

Turning to `O=C(NC1CCCCC1)N1CCc2[nH]c3ccccc3c2C1`, the inhibition was -22.6%.

Consider `COc1cc(NC(=O)COC(=O)c2ccc([N+](=O)[O-])s2)cc(OC)c1OC`, for which the inhibition is 81.3% (active). Under `Cc1ccc(S(=O)(=O)/N=C2\C=C(NS(=O)(=O)c3ccc(C)cc3)C(=O)c3ccccc32)cc1` stands 38.1% (active). The result for `O=C1C=C(NS(=O)(=O)c2ccccc2)C(=O)c2ccccc21` reads 15.4%.

For `CCN(CC)C(=O)[C@@H]1C=C2c3cccc4[nH]c(Br)c(c34)C[C@H]2N(C)C1`, the inhibition is -5.37%. Regarding `CC(C)Cn1c(N)c(C(=O)NCc2cccs2)c2nc3ccccc3nc21`, the inhibition was -76.7%. In the case of `CN(C)c1ccc(N/C=C/C(=O)C(F)(F)F)cc1`, the inhibition was 5.61%. Take `CC(C)Oc1ccc(CN2CCC2(C)C(=O)NCc2ccc(C(F)(F)F)cc2)cc1` (stereo unspecified): the inhibition is 8.85%. The result for `CCOC(=O)c1c(C)[nH]c2c1-c1ccccc1C(=O)C2=O` reads 98.7% (active); that for `Cc1coc2c(O)cc3c(c12)OC1(N2CCCCC2)C(=O)NCCCC31` (stereo unspecified), 47.2% (active); that for `O=C(O)c1cc(S(=O)(=O)Nc2ccc3cn[nH]c3c2)ccc1Br`, -10.8%.

As for `O=C(Nc1cccc(S(=O)(=O)N2CCCCC2)c1)c1ccc2c(c1)OCO2`, the inhibition was -5.32%. Under `C=CCC[C@@H](CCCCC)OC(=O)/C=C/[C@@H](O)[C@H](O)C[C@H](O)CC=C` stands -0.24%; under `O=C(COc1ccc(Cl)cc1)N1CCN(c2cccc(C(F)(F)F)c2)CC1`, -7.38%. As for `Cc1cc(OC(C)C(=O)Nc2ccc(S(=O)(=O)Nc3onc(C)c3C)cc2)cc(C)c1Cl` (stereo unspecified), the inhibition is 12.3%. In the case of `Clc1ccc(C2=CSC3=Nc4cccc5cccc(c45)N23)cc1`, the inhibition was 94.7% (active). As for `COc1ccc(S(=O)(=O)/N=C2\C=C(NS(=O)(=O)c3ccccc3)C(=O)c3ccccc32)cc1`, the inhibition is 33% (active).

For `Cc1cc(C)c2c(=O)[nH]c(SCC(=O)Nc3ccc(Br)cc3)nc2n1`, the inhibition was -13.3%. `COc1cccc(NC(=O)C(=O)c2cn(CC(=O)N3CCOCC3)c3ccccc23)c1`: the inhibition was 0.94%. Under `O=C(NC1=CC(=O)c2ccccc2C1=O)c1ccccc1` stands 99.3% (active); under `Cc1ccc(CSc2nc(-c3ccccc3)c(C#N)c(=O)[nH]2)cc1`, 13.2%. As to `Cc1cc(C(=O)N/N=C/c2ccc(O)c([N+](=O)[O-])c2)c(C)n1-c1ccc(F)cc1`, the inhibition was 8.57%. As for `COCCn1nnnc1C(c1cc2ccc(OC)cc2[nH]c1=O)N1CCc2ccccc2C1` (stereo unspecified), the inhibition is 20.7%. Turning to `Cc1nnc(SC(C)C(=O)Nc2ccc(S(=O)(=O)NC3CCCCC3)cc2)s1` (stereo unspecified), the inhibition was -7.87%. Under `CCOC(=O)c1ccc(NC(=O)c2nc[nH]c2C(=O)N[C@@H](CCCCNC(=O)OC(C)(C)C)C(=O)OC(C)(C)C)cc1` stands 12.5%; under `CCN(CC)P(=O)(Oc1cccc(C)c1)N(CC)CC`, -12.8%. `Cn1c(=NC(=O)c2cnccn2)sc2ccccc21`: the inhibition was 5.19%. On to `Oc1ccc(N=Cc2sc3ccccc3c2Cl)cc1`, for which the inhibition is -0.82%. As for `COc1ccccc1N=Nc1c(O)[nH]c(=S)[nH]c1=O`, the inhibition is 30.5% (active). `Oc1c(CN2CCN(c3ccc(F)cc3)CC2)cc(Cl)c2cccnc12`: the inhibition was -0.25%. On to `CCc1ccc(OCC(=O)NCC(c2ccc(Cl)cc2)N2CCCCC2)cc1` (stereo unspecified), for which the inhibition is 14.2%. As to `CCOC(=O)N1CCC(c2cc(=O)n(-c3ccccc3)[nH]2)CC1`, the inhibition was -6.72%. For `CC1=NN(c2ccc(Cl)c(C(=O)O)c2)C(=O)/C1=C/c1ccc(-c2ccccc2[N+](=O)[O-])o1`, the inhibition was 5.11%.

For `COc1ccc(F)cc1C(=O)C1CCCN(C(=O)CCc2ccccn2)C1` (stereo unspecified), the inhibition was -14.7%.

Regarding `CCCS(=O)(=O)NC(=O)C1(C)CCN(C(=O)c2sccc2C)C1` (stereo unspecified), the inhibition was -18.9%. Take `CN1CCN(Cc2nc3cc(NC(=O)COc4ccc([N+](=O)[O-])cc4)ccc3n2C)CC1`: the inhibition was -12.5%. With `O=C(NCCc1ccc(Cl)cc1Cl)c1cc([N+](=O)[O-])c[nH]c1=O`, the inhibition is -6.11%. The result for `CCN(CC)C(=O)C1=C(C)N(Cc2ccc(C(C)(C)C)cc2)C(=O)C(CC(=O)NCc2cccc3ccccc23)C1` (stereo unspecified) reads 3.3%; that for `COCCNC(=O)Nc1ccc2nc(-c3ccco3)c(-c3ccco3)nc2c1`, 1.78%; that for `COc1ccc(C(=O)/C=C/c2ccc(-c3ccccc3)cc2)cc1CSCC(=O)O`, 0.4%.

Turning to `Cc1cccc(C)c1NC(=O)CNC(=O)c1c(C)nn(-c2ccccc2)c1C`, the inhibition is -17.8%. The result for `COc1ccccc1C1C(C#N)=C(N)Oc2c1c(-c1ccccc1)nn2-c1ccccc1` (stereo unspecified) reads 1.06%; that for `COc1cc2c(cc1OC)C(Cc1cc(OC)c(OC)cc1[N+](=O)[O-])=NCC2`, -18.3%; that for `O=C(NCc1ccc(F)cc1)c1cc(C2CCCCN2C(=O)C2CCCCC2)on1` (stereo unspecified), -10.2%. Consider `Cc1nnc(NC(=O)Nc2ccc(Cl)c(Cl)c2)s1`, for which the inhibition was -15.1%.

Regarding `COc1ccc(C(N)c2csc(NC(=O)Nc3cccc(C(F)(F)F)c3)n2)cc1` (stereo unspecified), the inhibition was -16.9%. On to `CCOc1cc(NC(=O)c2ccccc2C(=O)O)c(OCC)cc1NC(=O)c1ccccc1F`, for which the inhibition is -9.49%. Take `CCNC(=S)N1CCN(c2ncccn2)CC1`: the inhibition was -9.28%. On to `O=C1Nc2ccccc2-n2nnnc2C1N1CCN(c2cccc(C(F)(F)F)n2)CC1` (stereo unspecified), for which the inhibition was -5.01%. Regarding `CCCSc1nc(NCc2ccco2)c2c3c(sc2n1)COC(C)(CC)C3` (stereo unspecified), the inhibition is -14.8%. For the compound `CCOC(=O)c1ccc(Nc2cc3ccccc3c(=O)[nH]2)cc1`, the inhibition was 24.6%. The result for `Cc1ccccc1-n1c(SCC(=O)Nc2cccc3ccccc23)nc(O)cc1=O` reads -11.1%; that for `Cc1oc2c(F)c(F)c(F)c(F)c2c1S(=O)(=O)Nc1cccc(C(F)(F)F)c1`, 13.9%. As to `CC(C)(C)c1ccc(S(=O)(=O)NCC2CCN(C(=O)C(=O)c3cc4ccccc4o3)CC2)cc1`, the inhibition is -5.86%. Consider `COC(=O)[C@]12C[C@H](CC(=O)NCc3ccc(C)o3)C(=O)N(CCC3=CCCCC3)C1=C[C@H](C(C)(C)C)O[C@@H]2C`, for which the inhibition was 9.58%. Under `CC(=O)N(C1=C(Cl)C(=O)c2ccccc2C1=O)c1ccc(C(=O)O)cc1` stands 101% (active); under `Oc1c(Cl)cc(Cl)c(Cl)c1Cc1c(O)c(Cl)cc(Cl)c1Cl`, 31.2% (active); under `CC(=O)N1CCN(c2ccc(NCc3ccc(C(C)C)cc3)cc2)CC1`, -11.5%. Under `O=C1Nc2ccc([N+](=O)[O-])cc2C1=Nc1cccc(CO)c1` stands 58.4% (active). Turning to `CCN(CC(=O)Nc1c(F)cccc1F)C(=O)c1cnc(C)cn1`, the inhibition was 2.27%. For the compound `CN(C)N1C(N)=C(C#N)C(c2ccc(Br)cc2)C2=C1CCCC2=O` (stereo unspecified), the inhibition is -25.8%. Consider `O=S(=O)(Nc1ccc(O)c2ccccc12)c1ccc(OC(F)(F)F)cc1`, for which the inhibition is 10.3%. Regarding `CCN(C[C@H]1N[C@@](CC)(C(=O)OC)[C@H]2C(=O)N(Cc3ccccc3)C(=O)[C@@H]12)S(=O)(=O)c1ccc(C(F)(F)F)cc1`, the inhibition is 7.2%.

Turning to `CCCCCC(=O)N1C[C@H](O)[C@@H](n2cc(COC(=O)c3ccccc3)nn2)C[C@@H]1c1ccc(C)cc1`, the inhibition was 7.84%. For the compound `CCn1nnnc1SCC(=O)Nc1ccc(N(C)C)cc1`, the inhibition was 6.35%. Under `CC(C(=O)Nc1ccccc1-c1ccccc1)N1CCOCC1` (stereo unspecified) stands -10.3%. The result for `Cc1oc2c(c1C(=O)N1CCOCC1)C(=O)c1ccccc1C2=O` reads 41% (active); that for `NC1=CC(=O)C(=O)c2cccnc21`, 95.4% (active); that for `Cc1ccc(OCc2nnc(SC/C=C/c3ccccc3)n2Cc2ccco2)cc1`, 15.3%. As for `COc1ccc(NC(=O)C[C@H]2C(=O)N(CCc3ccccc3)C[C@@H]2C)cc1`, the inhibition is -25.5%. As to `CCN(CC)CCCC(C)n1c2nc(=O)[nH]c(=O)c-2nc2cc(Cl)ccc21` (stereo unspecified), the inhibition is 98.9% (active). Under `COc1ccc2c(c1)C(C)=CC(C)(C)N2C(=O)Nc1ccccc1` stands -94.5%; under `Oc1ccc(/C=N/Nc2ccc(C(F)(F)F)cn2)cc1O`, -17.2%. Under `COC(=O)[C@@]12C[C@@H](CC(=O)NCc3cccc(C(F)(F)F)c3)C(=O)N(Cc3ccco3)C1=CCC(C)(C)C2` stands 12.2%; under `Oc1ccc(CNc2ccccc2O)cc1`, -5.66%; under `Nc1ccc(N=Nc2ccccc2Cl)c(N)n1`, 8.04%. For `Oc1ccc(N=Cc2c(O)ccc3ccccc23)cc1`, the inhibition is 4.75%. Take `Cc1ccnc(NS(=O)(=O)c2ccc(NC(=O)c3oc4ccccc4c3C)cc2)n1`: the inhibition is 5.34%. Consider `COc1ccc(C(=O)COC(=O)c2ccc([N+](=O)[O-])s2)cc1OC`, for which the inhibition was 12.4%.

As to `Oc1c(C=Nc2cccc3nsnc23)ccc2ccccc12`, the inhibition was 100% (active). `CC1CCCCC12NC(=O)N(CC(=O)OCC(=O)NCc1ccc(F)cc1)C2=O` (stereo unspecified): the inhibition was -0.61%. With `O=C(OCC(=O)c1cccs1)c1ccc([N+](=O)[O-])o1`, the inhibition was -0.43%. On to `Cc1ccc(S(=O)(=O)N2[C@@H](c3ccc(Br)cc3)C(C(=O)O)=C[C@H]2CC2CCCC2)cc1`, for which the inhibition was 24.4%.

Usually inhibition stands for the drop in the measured response relative to a control, in per cent.

The values are drawn from PubChem BioAssay AID686976 (The Scripps Research Institute Molecular Screening Center, 2013).
